Compound activity deposited in PubChem by National Center for Advancing Translational Sciences (NCATS).
Hits are enriched below; roughly 6% of the tested compounds scored in any of these assays.
DRD3 antagonist: blocks the human D3 dopamine receptor; max response, negative = inhibition, %; D3R cells, DiscoveRx beta-arrestin luminescence, antagonist mode; hits give low values; actives 2.5% (n = 360,000); P35462; in the data active = max response below about -50%; inconclusive = no clear call, values can overlap the other calls; also: % is scaled to controls: 0 for no effect and ±100 for the full control effect
Target sequence (P35462 whole entry, looked up): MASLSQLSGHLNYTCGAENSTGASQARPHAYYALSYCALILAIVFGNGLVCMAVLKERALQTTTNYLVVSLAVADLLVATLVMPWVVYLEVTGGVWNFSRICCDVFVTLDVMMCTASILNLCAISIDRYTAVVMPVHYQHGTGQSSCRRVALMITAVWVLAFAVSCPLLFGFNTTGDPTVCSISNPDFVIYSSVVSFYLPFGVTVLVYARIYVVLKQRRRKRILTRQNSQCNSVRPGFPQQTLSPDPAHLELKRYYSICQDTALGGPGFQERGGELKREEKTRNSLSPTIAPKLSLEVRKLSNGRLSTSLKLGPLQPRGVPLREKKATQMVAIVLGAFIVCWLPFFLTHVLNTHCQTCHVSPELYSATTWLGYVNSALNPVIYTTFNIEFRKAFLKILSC
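Cells plated overnight at 1500 cells/well, then exposed to library compounds with dopamine controls for 90 minutes at 37 degrees C. DiscoveRx reagent added for 30–60 minutes at room temperature; luminescence read, quantitative HTS format.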
D1 antag: human D1 dopamine receptor antagonism | HEK293 TREx D1 cells, calcium flux, dopamine EC80; hits give low values | activity change, negative = inhibition, % at 10 µM | actives 3.2% (n = 360,000); in the data active = activity change below about -30%; also: % is scaled to controls: 0 for no effect and ±100 for the full control effect
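Calcium flux readout: force-coupled, inducible Hek293 Trex D1 line, cells induced overnight at 30 C with tetracycline, dye-loaded 30–90 min at RT. Antagonism scored against EC80 dopamine challenge given 180 s after compound.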
D1 PAM: human D1 dopamine receptor positive modulation; P21728; HEK293 TREx D1 cells, calcium flux, dopamine EC20 potentiation; potentiation, % at 10 µM; actives 0.036% (n = 360,000); in the data active = potentiation above about 30%; also: 0% is about no effect
D3 ag: agonists of human D3 dopamine receptor | P35462 | D3R DiscoveRx beta-arrestin cells, luminescence, 90 min | max activation, % | actives 0.58% (n = 410,000) | AID 652048; in the data active = max activation above about 30%; also: 0% is about no effect
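Agonist mode: compounds and dopamine controls were applied to plated cells for 90 min at 37 degrees C after an overnight attachment at 1500 cells/well. Luminescent read-out followed 30 - 60 minutes at room temperature with DiscoveRx detection reagent.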
D1 ag: human D1 receptor agonism; HEK293 T-REx D1 cells, calcium flux, agonist mode; actives 1% (n = 360,000); activation, % at 2 µM; AID 504660; P21728; in the data active = activation above about 30%; also: 0% is about no effect
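Inducible HEK293 T-REx D1 cells, force-coupled to calcium signalling, were plated at 4000 cells/well with tetracycline and held overnight at 30 C. After no-wash calcium dye loading, compound-evoked calcium rise over 180 s flagged agonists.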
* hit, by the source's call; ? = inconclusive; / = not tested or not shown.

SMILES	DRD3 antagonist	D1 antag	D1 PAM	D3 ag	D1 ag
CN1Cc2c(N3CCOCC3)nc3sc(C#N)c(N)c3c2CC1(C)C	47	-5	-1	0	2
O=C(Nc1ccc(Cl)c(Cl)c1)Nc1ccccc1O	18	-37*	-4	3	21
O=C(c1nc2ccccn2c1CN1CCC(Cc2ccccc2)CC1)N1CCCC1	-7	1	10	-14	0
COC(=O)c1cn(-c2ccccc2)nc1-c1ccccc1	-5	14	-6	-2	1
CCOC(=O)c1oc2ccccc2c1NC(=O)COC	-52*	-3	0	-7	-2
CC(C)c1ccc(OCC(=O)Nc2cc(-c3ccccc3)no2)cc1	/	11	0	-9	16
CC[C@@H](C)[C@@H](N)C1=N[C@H](C(=O)N[C@@H](CC(C)C)C(=O)N[C@@H](CCC(=O)O)C(=O)N[C@@H](C(=O)N[C@@H]2CCCCNC(=O)[C@@H](CC(N)=O)NC(=O)[C@@H](CC(=O)O)NC(=O)[C@@H](Cc3cnc[nH]3)NC(=O)[C@@H](Cc3ccccc3)NC(=O)[C@@H]([C@H](C)CC)NC(=O)[C@@H](CCCN)NC2=O)[C@@H](C)CC)CS1	/	/	/	16	/
O=C(COC(=O)CCc1nc2ccccc2s1)Nc1cccc(S(=O)(=O)N2CCOCC2)c1	-12	-44*	-7	3	4
CC(=O)c1cccc(CN(C)CC2CCCN(CCc3ccccc3C)C2)c1 (stereo not given)	-17	-66*	-9	-16	4
COc1ccc(NC(=O)C(=O)NNC(=O)c2cccs2)cc1	-21	7	-5	-8	1
COc1ccc(C(=O)NC(C)CCc2ccccc2)c(O)c1 (stereo not given)	-18	-48*	-6	5	16
CCN1C(=O)c2ccccc2S(=O)c2ccc(C(=O)NCc3ccc(Cl)cc3)cc21 (stereo not given)	/	-1	-3	-24	5
O=C1NC(=S)N/C1=C/c1cc([N+](=O)[O-])ccc1N1CCOCC1	-1	18	0	4	1
C[C@H](NCCc1ccc(O)cc1)[C@H](O)c1ccc(O)cc1	2	-12	-7	-30	-1
O=C(N/N=C/c1c(O)ccc2ccccc12)Nc1ccccc1	-57*	/	/	-15	/
N/C(=N\OC(=O)c1cccnc1)c1ccccc1Cl	7	8	-5	0	1
Cc1ccc(C(c2nnnn2C2CCCCC2)N2CCc3ccccc32)cc1 (stereo not given)	4	-34*	-8	8	3
CN(C)S(=O)(=O)c1cc(NC(=O)COC(=O)Cc2ccc(Cl)cc2Cl)ccc1Cl	25	-5	0	4	5
O=C(O)c1ccnc2c(O)cccc12	/	20	2	/	3
O=C(ONC(=O)C1C2C=CC(C2)C1C(=O)NOC(=O)c1ccccc1)c1ccccc1 (stereo not given)	-5	/	/	4	/
O=C(NCCN1CCN(C(=O)c2ccc(F)cc2)CC1)c1ccc(F)cc1	-79*	-11	16	-10	4
COc1cc(C(=O)NCC(c2cccs2)N(C)C)cc(Cl)c1OC(C)C (stereo not given)	-76*	5	-2	-10	13
O=[N+]([O-])c1ccc(COc2cccc(CN3CCOCC3)c2)cc1	-4	/	/	-13	/
COCCN(CC(=O)NCC1CCCO1)C(=O)CCC(=O)Nc1cc(C)ccn1 (stereo not given)	5	-37*	-4	1	2
Cc1ccc(CONC(=O)c2ccc(C)cc2)cc1	3	-30*	-5	-2	1
SMILES	DRD3 antagonist	D1 antag	D1 PAM	D3 ag	D1 ag
O=C(CCc1ccccc1)NC(NC(=S)Nc1ccc(Cl)cc1)C(Cl)(Cl)Cl (stereo not given)	?	-36*	-6	-6	9
CCOc1ccc(NC(=O)c2ccc(-c3nc(COc4ccccc4)c(C)o3)cc2)cc1	/	7	2	-4	-1
CCOc1cc(/C=C2/SC(=S)NC2=O)ccc1OC(=O)c1ccco1	6	-19	-2	6	2
CN(C)C/C=C(/c1ccc(Br)cc1)c1cccnc1	-105*	/	/	-88	/
O=S(=O)(c1ccc2[nH]ccc2c1)N1CCCCCC1	-19	-30*	-2	-3	1
COc1ccccc1N=CC=C1OC(C)(C)C(C)(C)O1	0	0	-2	1	3
Cc1cc(N2CCN(C)CC2)nc2ccc(NC(=O)c3cccnc3Cl)cc12	0	2	30*	-1	2
CCC(C)NCCOc1cc(C)cc(C)c1C (stereo not given)	-69*	10	2	-15	8
Cc1cccc(C)c1OCCSc1nc2ccccc2n1CC(=O)O	8	-7	5	-2	0
Cc1[nH]c(C)c(S(=O)(=O)NCc2ccc(Cl)cc2)c1C(=O)N1CCCC1	-11	-9	33*	-19	0
O=C(N/N=C\c1c(O)ccc2ccccc12)c1ccc(O)cc1	16	-26	-3	4	0
COC(=O)c1scc(C)c1NC(=O)c1ccc(Cl)cc1	-15	-2	-1	-13	1
Cc1cc(=O)n(CC(=O)N2CCCCC2)c2c1c(C)nn2C	/	-6	-2	-4	2
COCc1cnc(C)nc1N	0	-12	-2	-5	1
O=C(c1cc(-c2cccnc2)nc2ccccc12)N1CCN(S(=O)(=O)c2ccc(Cl)s2)CC1	7	/	/	1	/
CCOC(=O)[C@]12CCC=C1N(Cc1ccco1)C(=O)[C@H](CC(=O)NCc1ccc(C)o1)C2	26	/	/	3	/
CC1CCN(CCOc2ccccc2-c2ccccc2)CC1	?	-18	-6	-30	2
COc1ccc(-c2nc3cc(C)ccn3c2NC(=O)c2ccc(F)cc2)cc1	/	-40*	-1	6	1
O=[N+]([O-])c1ccc2nc(-[n+]3c(-c4ccccc4)cc(-c4ccccc4)cc3-c3ccccc3)[nH]c2c1	28	5	-7	1	17
COc1ccc(NC(=S)N2CCC(Cc3ccccc3)CC2)cc1OC	-13	-53*	-11	-5	3
CC(=O)NC(Cc1ccc(F)cc1)C(=O)NC1CCN(S(=O)(=O)c2ccccc2)CC1 (stereo not given)	-2	8	-7	-7	1
